Counter-ions that a name gives are not always drawn. ± gives the standard deviation of the averaged measurements.

Holding throughout (test): growth (OD600 after 10 h); higher = more growth (less inhibition)
Experiment [1] concerns E. coli TESEC Alr+ wild-type control. The following applies: compound 0.1 mM; raw OD600 reference: median of DMSO wells 0.241, cell-free background 0.041. How it is done:
(§1)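 TESEC Mtb Alr E. coli, or the Alr+ wild-type control, in 384-well plates with Prestwick library compounds at 0.1 mM and 1% DMSO, across arabinose induction levels of 1E3 to 1E7 nM. Growth is read as OD600 after 10 h at 37 °C in triplicate biological replicates.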

In experiment [2] the test system is E. coli TESEC Mtb Alr. Conditions: compound 0.1 mM. How it is done:
as §1

The next experiment has as its system E. coli TESEC Mtb Asd. The following applies: compound 0.1 mM. As to the method:
(§2)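 TESEC E. coli strains in which the native enzyme is deleted and replaced by arabinose-inducible Mtb Asd, DapB, CysH or TrpD, each grown in its selective medium. Strains were screened against the Prestwick library at 0.1 mM and 1% DMSO in 384-well format at low and high arabinose induction. Growth is read as OD600 after 10 h in triplicate.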

The next experiment concerns E. coli TESEC Mtb DapB. The following applies: compound 0.1 mM. As to the method: as §2
Experiment [3] concerns E. coli TESEC Mtb Alr. Conditions: compound 0.1 mM. As to the method:
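TESEC Mtb Alr E. coli (ΔaraC ΔtolC ΔentC Δalr ΔdadX, arabinose-inducible Mtb Alr) or the Alr+ wild-type control strain, grown in defined M9-fructose medium without D-alanine in 96-well plates with Prestwick library compounds at 0.1 mM and 1% DMSO. Low Alr induction is 0.1 µM arabinose and high induction is 10 mM arabinose.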
The source holds these as a separate data set.

[4] abbreviates: arabinose 1000 nM, raw OD600 reference: median of DMSO wells 0.294, cell-free background 0.041.
[5] abbreviates: arabinose 10000 nM, raw OD600 reference: median of DMSO wells 0.264, cell-free background 0.041.
Setting [6] is: arabinose 100000 nM, raw OD600 reference: median of DMSO wells 0.201, cell-free background 0.041.
Where [7] appears, read: arabinose 1000000 nM, raw OD600 reference: median of DMSO wells 0.193, cell-free background 0.041.
Where [8] appears, read: arabinose 10000000 nM, raw OD600 reference: median of DMSO wells 0.146, cell-free background 0.041.
[9] abbreviates: arabinose induction (level): High, raw OD600 reference: median of DMSO wells 0.331, cell-free background 0.041.
Where [10] appears, read: arabinose induction (level): Low, raw OD600 reference: median of DMSO wells 0.417, cell-free background 0.041.
[11] abbreviates: arabinose induction (level): High, raw OD600 reference: median of DMSO wells […], cell-free background 0.041.
The mark [12] stands for this setting: arabinose induction (level): Low, raw OD600 reference: median of DMSO wells 0.227, cell-free background 0.041.
The mark [13] stands for this setting: arabinose 100 nM, raw OD600 reference: median of DMSO wells 0.413, cell-free background 0.052.
Setting [14] is: arabinose 10000000 nM, raw OD600 reference: median of DMSO wells […], cell-free background 0.052.

Turning to `COc1ccc(OC)c(C(O)C(C)N)c1` (stereo not drawn) [Methoxamine hydrochloride], the growth in experiment [1] was determined as 0.241 ± 0.0052; with E. coli TESEC Mtb Alr [2] (setting [4]) it was 0.292 ± 0.0063; in the experiment with E. coli TESEC Mtb Alr [2] (setting [5]), 0.27 ± 0.005; with E. coli TESEC Mtb Alr [2] (setting [6]), 0.212 ± 0.024; in the experiment with E. coli TESEC Mtb Alr [2] (setting [7]) it was 0.187 ± 0.003; with E. coli TESEC Mtb Alr [2] (setting [8]), 0.148 ± 0.0068. Moreover, the growth in the experiment with E. coli TESEC Mtb Asd (setting [9]) is 0.272 ± 0.074; with E. coli TESEC Mtb Asd (setting [10]) it was 0.409 ± 0.021; with E. coli TESEC Mtb DapB (setting [11]), 0.223 ± 0.033; in the experiment on E. coli TESEC Mtb DapB (setting [12]), 0.222 ± 0.028; with E. coli TESEC Mtb Alr [3] (setting [13]) it was 0.413 ± 0.011; in the experiment on E. coli TESEC Mtb Alr [3] (setting [14]) it was 0.334 ± 0.023.

Consider `COc1ccc(C(CN(C)C)C2(O)CCCCC2)cc1` (stereo not drawn) [Venlafaxine], for which the growth in experiment [1] was found to be 0.219 ± 0.015; in the experiment with E. coli TESEC Mtb Alr [2] (setting [4]), 0.301 ± 0.016; in the experiment with E. coli TESEC Mtb Alr [2] (setting [5]) it was 0.251 ± 0.01; in the experiment on E. coli TESEC Mtb Alr [2] (setting [6]), 0.185 ± 0.013; with E. coli TESEC Mtb Alr [2] (setting [7]) it was 0.178 ± 0.0042; with E. coli TESEC Mtb Alr [2] (setting [8]), 0.137 ± 0.0036. Moreover, the growth in the experiment with E. coli TESEC Mtb Asd (setting [9]) turned out to be 0.436 ± 0.066; in the experiment with E. coli TESEC Mtb Asd (setting [10]) it was 0.459 ± 0.032; with E. coli TESEC Mtb DapB (setting [11]) it was 0.207 ± 0.0032; with E. coli TESEC Mtb DapB (setting [12]), 0.22 ± 0.016; in the experiment with E. coli TESEC Mtb Alr [3] (setting [13]), 0.415 ± 0.0048; in the experiment with E. coli TESEC Mtb Alr [3] (setting [14]) it was 0.338 ± 0.025.

As to `CCN[C@@H](C)Cc1cccc(C(F)(F)F)c1` [Dexfenfluramine hydrochloride], the growth in experiment [1] was 0.23 ± 0.013; in the experiment with E. coli TESEC Mtb Alr [2] (setting [4]) it was 0.315 ± 0.0066; in the experiment with E. coli TESEC Mtb Alr [2] (setting [5]) it was 0.261 ± 0.0059; in the experiment with E. coli TESEC Mtb Alr [2] (setting [6]), 0.232 ± 0.027; in the experiment on E. coli TESEC Mtb Alr [2] (setting [7]), 0.174 ± 0.0053; with E. coli TESEC Mtb Alr [2] (setting [8]), 0.158 ± 0.0058. The growth was found to be 0.235 ± 0.033 in the experiment with E. coli TESEC Mtb Asd (setting [9]); 0.335 ± 0.083 in the experiment on E. coli TESEC Mtb Asd (setting [10]); 0.189 ± 0.0055 in the experiment on E. coli TESEC Mtb DapB (setting [11]); 0.246 ± 0.0058 with E. coli TESEC Mtb DapB (setting [12]); 0.412 ± 0.0093 with E. coli TESEC Mtb Alr [3] (setting [13]); 0.351 ± 0.026 in the experiment on E. coli TESEC Mtb Alr [3] (setting [14]).

Take `COc1cc2c(cc1OC)C(C)NCC2` (stereo not drawn): the growth amounted to 0.236 ± 0.0037 in experiment [1]; 0.2925 ± 0.0014 in the experiment with E. coli TESEC Mtb Alr [2] (setting [4]); 0.275 ± 0.0075 with E. coli TESEC Mtb Alr [2] (setting [5]); 0.225 ± 0.035 with E. coli TESEC Mtb Alr [2] (setting [6]); 0.188 ± 0.0027 in the experiment with E. coli TESEC Mtb Alr [2] (setting [7]); 0.15 ± 0.0045 with E. coli TESEC Mtb Alr [2] (setting [8]). In addition, the growth was found to be 0.337 ± 0.049 in the experiment with E. coli TESEC Mtb Asd (setting [9]); 0.349 ± 0.082 with E. coli TESEC Mtb Asd (setting [10]); 0.212 ± 0.013 with E. coli TESEC Mtb DapB (setting [11]); 0.232 ± 0.0067 with E. coli TESEC Mtb DapB (setting [12]); 0.408 ± 0.011 in the experiment with E. coli TESEC Mtb Alr [3] (setting [13]); 0.323 ± 0.025 in the experiment with E. coli TESEC Mtb Alr [3] (setting [14]).
